Values joined by “and” are separate entries in the source; they are usually repeats but may differ in a detail not shown here. Identical values can stand only once. Records with an inconclusive call do not appear. More than one record can exist for a structure, and the calls need not agree. Active and inactive are the calls of the source. Rule for the calls: active = hit-call score of the fitted dose curve at least 0.9, where 1 is the maximum; inconclusive = response in the unintended direction; inactive = score below 0.9.

The target in assay [1] is AR (gene 367) (UniProt P10275). The experiment in a line: ACEA_AR_antagonist_80hr: ACEA Biosciences xCELLigence Real-Time Cell Analysis on Androgen Receptor Antagonism for Proliferation (AID 2283787).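 Note: hits lower the impedance growth signal relative to DMSO.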 The gist of the method:
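Impedance readout (RT-CES), 80 h post-dose; loss-of-signal vs DMSO baseline. 22Rv1 cells in assay medium. Compounds: 8-pt 1:4 series, max 100 uM final, up to 0.5% DMSO; n = 2.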

Assay [2] can be described thus: ACEA_ER_AUC_viability: ACEA Biosciences xCELLigence Real-Time Cell Analysis on Estrogen Receptor Agonism for Viability (AID 2283782).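 Note: continuous compound exposure with impedance area under curve over 80 h; hit means loss of impedance signal meaning reduced cell growth or viability.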 The gist of the method: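 T-47D human breast cells in phenol red-free RPMI1640 with 10% charcoal-stripped FBS were dosed with an 8-point 1:4 dilution series from 100 uM top final concentration, in duplicate. Impedance-based growth was followed for 80 h; AUC analysed versus DMSO.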

For assay [3], the target named is AR (gene 367) (UniProt P10275). The experiment in a line: ACEA_AR_agonist_80hr: ACEA Biosciences xCELLigence Real-Time Cell Analysis on Androgen Receptor Agonism for Proliferation (AID 2283783).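 Note: hits increase impedance growth signal above DMSO baseline.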 The gist of the method:
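22Rv1 human prostate cancer cells were seeded after preconditioning in assay medium and monitored overnight, then dosed in an eight-point 1:4 dilution series from 100 uM (≤0.5% DMSO). Impedance-based growth was read at 80 h, gain-of-signal versus DMSO.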

The nature of assay [4]: ATG_M_06_XSP2: Attagene TRANS-FACTORIAL Multi-Species (XSP2) HepG2 Assay for M06 Transcription Factor (Internal Marker) (AID 2283811).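 Note: internal background marker reporter mRNA measured by RT-PCR and capillary electrophoresis; hits are increases in signal above the DMSO baseline.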 In a few lines:
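HepG2 cells transiently transfected with GAL4-UAS multi-reporter constructs, dosed 24 h with 3 nM 6-alpha-fluorotestosterone plus 1.5 nM norgestrel present to stimulate androgen receptor. Reporter mRNA quantified by RT-PCR, 6-FAM labelling, HpaI digestion and capillary electrophoresis; gain-of-signal fitted versus DMSO baseline.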

For assay [5], the system named is turtle Estrogen Receptor (ERa), gene 101933533. The assay is described as follows: ATG_trERa_XSP2: Attagene TRANS-FACTORIAL Multi-Species (XSP2) HepG2 Assay for turtle Estrogen Receptor (ERa) (AID 2283812).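 Note: human HepG2 liver cells transiently expressing turtle ERa-Gal4 chimeric receptor; actives raise reporter signal above DMSO so AC50 reflects agonist activity.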 In a few lines:
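HepG2 cells transiently transfected with GAL4-UAS reporter units expressing turtle ERa-Gal4 chimera. Reporter mRNA measured after 24 h dosing by RT-PCR, fluorescent labelling and capillary electrophoresis; gain of signal fitted versus DMSO.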

For assay [6], the target named is Estrogen receptor beta (Homo sapiens) (UniProt Q92731). The assay is described as follows: ATG_hERb_XSP2: Attagene TRANS-FACTORIAL Multi-Species (XSP2) HepG2 Assay for human Estrogen Receptor (ERb) (AID 2283813).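 Note: actives raise reporter mRNA above DMSO so AC50 reflects agonist induction.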 The gist of the method:
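HepG2 cells transiently transfected with GAL4-UAS reporter units and chimeric human ERb-Gal4, 24 h exposure. Reporter mRNA quantified by RT-PCR with FAM labelling, HpaI digestion and capillary electrophoresis; gain of signal versus DMSO.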

In assay [7] the test system is turtle Androgen Receptor (AR), gene 101947425. The assay is described as follows: ATG_trAR_XSP2: Attagene TRANS-FACTORIAL Multi-Species (XSP2) HepG2 Assay for turtle Androgen Receptor (AR) (AID 2283815).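 For AC50: potency for gain of reporter signal meaning activation above DMSO baseline.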 In a few lines:
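HepG2 cells transiently transfected with GAL4-UAS reporter units for chimeric NR-Gal4 receptors; 24 h dosing in presence of 3 nM 6-alpha-fluorotestosterone and 1.5 nM norgestrel. Reporter mRNA by RT-PCR and capillary electrophoresis, gain of signal versus DMSO.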

In assay [8] the target is zebrafish Estrogen Receptor (ER1), esr1 (gene 259252) (UniProt P57717). The assay is described as follows: ATG_zfER1_XSP2: Attagene TRANS-FACTORIAL Multi-Species (XSP2) HepG2 Assay for zebrafish Estrogen Receptor (ER1) (AID 2283816). The gist of the method:
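HepG2 cells transiently transfected with a GAL4-UAS reporter and a chimeric zebrafish ER1-Gal4 construct, dosed 24 h. Reporter mRNA quantified by RT-PCR, labelling, HpaI digestion and capillary electrophoresis, relative to DMSO.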

The target of assay [9] is GAL4 Transcription Factor (Internal Marker), GAL4 (gene 855828) (UniProt P04386). The assay is described as follows: ATG_GAL4_XSP2: Attagene TRANS-FACTORIAL Multi-Species (XSP2) HepG2 Assay for GAL4 Transcription Factor (Internal Marker) (AID 2283814).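 Note: GAL4 reporter mRNA background control in MRTU transfected cells not a receptor target.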 The gist of the method:
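HepG2 cells transiently transfected with GAL4-UAS reporter units, stimulated with 3 nM 6-alpha-fluorotestosterone plus 1.5 nM norgestrel, dosed 24 h. Reporter mRNA by RT-PCR/capillary electrophoresis; gain-of-signal fit versus DMSO, background control.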

Sequence of AR (gene 367) (P10275 whole entry, looked up): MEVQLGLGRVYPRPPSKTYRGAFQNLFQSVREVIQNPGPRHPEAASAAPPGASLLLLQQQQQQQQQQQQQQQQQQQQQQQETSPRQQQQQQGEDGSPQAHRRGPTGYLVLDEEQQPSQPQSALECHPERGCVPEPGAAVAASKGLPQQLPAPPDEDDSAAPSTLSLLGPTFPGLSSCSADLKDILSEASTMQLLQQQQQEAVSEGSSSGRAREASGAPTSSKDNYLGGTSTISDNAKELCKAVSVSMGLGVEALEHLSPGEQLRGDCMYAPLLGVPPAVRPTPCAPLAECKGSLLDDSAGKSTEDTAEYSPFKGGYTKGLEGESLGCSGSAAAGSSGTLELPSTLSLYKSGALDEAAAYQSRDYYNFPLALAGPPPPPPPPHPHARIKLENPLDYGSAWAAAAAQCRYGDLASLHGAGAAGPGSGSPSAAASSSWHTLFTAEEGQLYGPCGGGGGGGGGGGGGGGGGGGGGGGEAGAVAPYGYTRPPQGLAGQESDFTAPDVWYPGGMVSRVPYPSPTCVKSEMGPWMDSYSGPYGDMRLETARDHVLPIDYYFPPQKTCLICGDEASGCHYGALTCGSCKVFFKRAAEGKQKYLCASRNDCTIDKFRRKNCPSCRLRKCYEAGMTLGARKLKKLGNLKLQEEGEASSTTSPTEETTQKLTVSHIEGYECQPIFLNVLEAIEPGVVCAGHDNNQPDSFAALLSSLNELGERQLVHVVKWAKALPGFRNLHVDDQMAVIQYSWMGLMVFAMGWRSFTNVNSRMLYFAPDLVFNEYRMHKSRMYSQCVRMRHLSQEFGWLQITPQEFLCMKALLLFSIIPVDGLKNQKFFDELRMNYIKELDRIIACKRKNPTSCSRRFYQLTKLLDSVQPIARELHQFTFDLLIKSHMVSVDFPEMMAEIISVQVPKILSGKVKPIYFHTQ
Sequence of zebrafish Estrogen Receptor (ER1), esr1 (gene 259252) (P57717 whole entry, looked up, the tested form may be a part): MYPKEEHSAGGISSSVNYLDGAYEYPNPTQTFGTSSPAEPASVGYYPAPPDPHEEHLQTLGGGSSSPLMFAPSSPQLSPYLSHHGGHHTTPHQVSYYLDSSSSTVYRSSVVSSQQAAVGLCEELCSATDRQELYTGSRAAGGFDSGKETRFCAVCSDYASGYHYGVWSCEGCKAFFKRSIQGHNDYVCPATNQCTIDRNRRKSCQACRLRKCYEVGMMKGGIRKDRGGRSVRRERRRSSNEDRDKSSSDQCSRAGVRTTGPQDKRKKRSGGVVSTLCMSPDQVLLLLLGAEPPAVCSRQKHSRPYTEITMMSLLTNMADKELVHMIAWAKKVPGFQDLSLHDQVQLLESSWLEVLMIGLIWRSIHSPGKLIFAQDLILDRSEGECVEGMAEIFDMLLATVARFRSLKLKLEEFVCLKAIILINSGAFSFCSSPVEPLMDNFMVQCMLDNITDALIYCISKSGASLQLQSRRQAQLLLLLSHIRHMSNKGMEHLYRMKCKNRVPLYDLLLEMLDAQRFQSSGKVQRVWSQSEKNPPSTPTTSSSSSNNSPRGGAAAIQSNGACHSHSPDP
Sequence of Estrogen receptor beta (Homo sapiens) (Q92731 whole entry, looked up, the tested form may be a part): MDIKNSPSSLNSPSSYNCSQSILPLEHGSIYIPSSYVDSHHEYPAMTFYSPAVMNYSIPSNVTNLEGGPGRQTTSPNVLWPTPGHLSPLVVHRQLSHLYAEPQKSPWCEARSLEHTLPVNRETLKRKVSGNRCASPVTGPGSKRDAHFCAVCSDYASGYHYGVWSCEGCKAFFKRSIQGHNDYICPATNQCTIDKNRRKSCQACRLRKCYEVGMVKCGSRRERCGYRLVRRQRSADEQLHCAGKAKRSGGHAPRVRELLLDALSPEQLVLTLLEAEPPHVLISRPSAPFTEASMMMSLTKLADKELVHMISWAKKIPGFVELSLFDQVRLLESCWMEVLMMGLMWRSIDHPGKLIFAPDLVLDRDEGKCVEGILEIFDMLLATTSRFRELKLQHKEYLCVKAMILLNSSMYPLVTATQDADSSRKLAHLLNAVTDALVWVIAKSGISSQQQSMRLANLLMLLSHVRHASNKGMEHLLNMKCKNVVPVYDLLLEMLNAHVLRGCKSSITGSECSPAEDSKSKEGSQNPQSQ
Sequence of GAL4 Transcription Factor (Internal Marker), GAL4 (gene 855828) (P04386 whole entry, looked up, the tested form may be a part): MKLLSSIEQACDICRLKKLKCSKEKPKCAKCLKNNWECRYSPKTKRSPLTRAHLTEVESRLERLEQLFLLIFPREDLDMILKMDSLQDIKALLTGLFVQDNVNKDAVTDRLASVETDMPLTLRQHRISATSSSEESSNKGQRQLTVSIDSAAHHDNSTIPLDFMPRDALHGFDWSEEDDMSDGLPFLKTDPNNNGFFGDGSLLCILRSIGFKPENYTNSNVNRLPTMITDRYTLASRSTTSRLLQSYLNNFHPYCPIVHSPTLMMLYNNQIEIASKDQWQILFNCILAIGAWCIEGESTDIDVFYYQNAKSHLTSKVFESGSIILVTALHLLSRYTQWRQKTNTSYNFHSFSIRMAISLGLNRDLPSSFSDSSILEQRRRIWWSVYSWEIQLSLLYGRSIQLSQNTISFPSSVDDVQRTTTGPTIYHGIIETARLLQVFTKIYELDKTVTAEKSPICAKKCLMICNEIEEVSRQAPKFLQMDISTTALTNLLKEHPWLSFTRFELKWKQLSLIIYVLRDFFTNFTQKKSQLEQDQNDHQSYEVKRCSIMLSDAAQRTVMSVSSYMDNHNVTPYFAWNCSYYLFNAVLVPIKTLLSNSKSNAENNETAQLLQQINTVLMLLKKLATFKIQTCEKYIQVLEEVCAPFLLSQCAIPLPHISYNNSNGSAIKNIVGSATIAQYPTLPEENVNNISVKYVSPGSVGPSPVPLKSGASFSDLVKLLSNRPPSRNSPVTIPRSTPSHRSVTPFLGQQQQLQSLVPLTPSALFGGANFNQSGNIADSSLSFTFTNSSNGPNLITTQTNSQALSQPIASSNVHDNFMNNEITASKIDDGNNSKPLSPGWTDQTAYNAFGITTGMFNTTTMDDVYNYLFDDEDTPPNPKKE

On to `NCCCN1CCOCC1`, for which, in the assay with AR (gene 367) [1], the outcome was inactive.

A word on the AC50: it is the concentration giving half of the maximal activity seen. `CCCCCCCCCCCCCCCC(=O)OC[C@H](O)[C@H]1OC(=O)C(O)=C1O`: the AC50 in [2] is 39.2 µM (active); in the assay with AR (gene 367) [1], 7.84 µM (active). Turning to `CCCOCC(C)O` (configuration not stated), the outcome with AR (gene 367) [3] was inactive. Regarding `c1ccc2[nH]ccc2c1`, in the assay with AR (gene 367) [1], the call was inactive. `C=CC(=O)NCOCC(C)C`: in [2], the compound was called inactive. Regarding `CCCCCCCCCCCCCCCC(=O)O`, the AC50 in [2] was 84.3 µM (active). In the case of `COc1ccc(O)cc1`, the compound was classed as inactive (in [2]; in the assay with AR (gene 367) [1]). For `O=c1cc(-c2ccccc2)oc2cc(O)cc(O)c12`, the AC50 with AR (gene 367) [3] is 0.0729 µM (active); in assay [5], 9.68 µM (active) and 2.6 µM (active); in assay [6], 42.2 µM (active) and 2.03 µM (active); in assay [7], 1.41 µM (active); in [8] it was 6.38 µM (active). For the same compound, the compound was classed as inactive (with AR (gene 367) [1]; in assay [4]; in assay [8]). As for `CC(C)=CCCC(C)=CCCC(C)=CCO`, the AC50 in [2] was 84.2 µM (active). For `CCCCC[Si](OCC)(OCC)OCC`, the result with AR (gene 367) [1] was inactive. On to `C=CC(C)(CCC=C(C)C)OC=O` (configuration not stated), for which the outcome in assay [2] was inactive. With `O=C(Oc1ccccc1)c1ccc(O)cc1`, the AC50 was 30.6 µM (active) in assay [5], 6.15 µM (active) in assay [6] and 58.3 µM (active) in assay [8]. Besides, the compound was classed as inactive in [5], in [6], in assay [9], in [7] and in assay [8]. As to `CCCCC(CC)COC(=O)/C=C\C(=O)OCC(CC)CCCC` (configuration not stated), the AC50 in assay [2] is 27.4 µM (active). On to `CN(C)CCCN`, for which the compound was classed as inactive in [2].

Turning to `CCCCCCCCCCCCCOS(=O)(=O)O`, in assay [2], the AC50 is 73.8 µM (active). In addition, the compound was classed as inactive with AR (gene 367) [3].

Regarding `C[Si](O[Si](C)(C)C)O[Si](C)(C)C`, the call with AR (gene 367) [3] and with AR (gene 367) [1] was inactive. `CCCCOCCOCCOCCOCCO`: the compound was classed as inactive in [2]. For `CC(=O)[O][Al][O]C(C)=O`, the AC50 in assay [2] was 9.92 µM (active). Same read-out and setting: then `CCCC/C=C\CCCCCCCCCC=O`, with 91.2 µM (active).
